The test system of assay [1] is DLD1. As to the kind of experiment: cell viability (CellTiter-Glo) relative to plate median (fraction of plate median); higher = more viable cells. The note with it: 5 µM; treatment time 24 h; reporter: 7TFP. Summed up:
(§1)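 After seeding in 384-well plates, colorectal cancer cell lines carrying stable lentiviral TCF/Wnt firefly luciferase reporters (7TFP or TCF4/Wnt) were left 24 h. Library compounds were then added at a final 5 µM for 24 h. A Tecan F500 reader measured firefly luciferase or CellTiterGlo luminescence on parallel plates, with each well normalised to the plate median by webcellHTS2 (additive, no log transformation), and two independent replicates averaged.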
Background: Cellular ATP, detected with luciferase, serves as a proxy for viable cell number.

The test system of another assay is HCT116. The assay is described as above. Conditions: 5 µM; treatment time 24 h; reporter: TCF4/Wnt. The gist of the method:
as §1

For assay [2], the system named is SW480. Described as above. The note with it: 5 µM; treatment time 24 h; reporter: 7TFP. Summed up:
as §1

Assay [3] has as its system DLD1. As to the kind of experiment: TCF/Wnt firefly luciferase reporter signal relative to plate median (fraction of plate median); higher = higher Wnt reporter signal. The note with it: 5 µM; treatment time 24 h; reporter: 7TFP. Summed up: as §1
The test system of assay [4] is SW480. The assay is described as above. The note with it: 5 µM; treatment time 24 h; reporter: 7TFP. The gist of the method:
as §1

± gives the standard deviation of the averaged measurements.

For the compound `CC1(C)C(O[C@@H]2OC[C@@H](O)[C@H](O)[C@H]2O)CC[C@]23CC24CC[C@]2(C)[C@@H]([C@@]5(C)CC[C@@H](C(C)(C)O)O5)[C@H](O)C[C@@]2(C)C4C[C@@H](O[C@@H]2O[C@H](CO)[C@@H](O)[C@H](O)[C@H]2O)C13` (stereo not given in full), the cell viability was 0.987 ± 0.033 in the assay on DLD1 [1], 0.961 ± 0.016 with HCT116 and 0.9815 ± 0.0064 in the assay on SW480 [2]. The “TCF/Wnt firefly luciferase reporter signal” value was 1 ± 0.011 in the assay on DLD1 [3] and 1.075 ± 0.0071 in the assay on SW480 [4].
With `C[C@]12CCC(=O)C=C1CC[C@@H]1[C@@H]2[C@@H](O)C[C@@]2(C)[C@H]1CC[C@]2(O)C(=O)CO`, the cell viability in the assay with DLD1 [1] was 1.06 ± 0.071; in the assay with HCT116 it was 1.05 ± 0.057; in the assay with SW480 [2] it was 1.04 ± 0.028. Moreover, the “TCF/Wnt firefly luciferase reporter signal” value in the assay on DLD1 [3] was determined as 0.951 ± 0.11; with SW480 [4], 0.935 ± 0.04.
The matching figures for `COc1cc(-c2cc(=O)c3c(O)c(OC)c(OC)c(OC)c3o2)cc(OC)c1OC`: 0.948 ± 0.073, 1.06 ± 0.098, 0.956 ± 0.02, 1.02 ± 0.028 and 0.936 ± 0.021.
Regarding `COc1ccnc(C[S+]([O-])c2nc3cc(OC(F)F)ccc3[nH]2)c1OC` (stereo not given), the cell viability in the assay with DLD1 [1] is 0.961 ± 0.0042; with HCT116, 1.03 ± 0.014; with SW480 [2], 0.974 ± 0.036. Besides, the figures for the “TCF/Wnt firefly luciferase reporter signal” value in the assay on DLD1 [3] and in the assay with SW480 [4] were 1.06 ± 0.05 and 1.05 ± 0.071, respectively.
In the case of `CC[C@@]1(O)C(=O)OCc2c1cc1n(c2=O)Cc2cc3cc(O)ccc3nc2-1`, the cell viability with DLD1 [1] turned out to be 1.05 ± 0.071; in the assay with HCT116 it was 0.724 ± 0.093; in the assay with SW480 [2], 0.999 ± 0.14. The results for the “TCF/Wnt firefly luciferase reporter signal” value in the assay with DLD1 [3] and in the assay with SW480 [4] were 0.871 ± 0.1 and 0.805 ± 0.041, respectively.
For the compound `CC(C)=CCc1c(O)cc2oc(C)cc(=O)c2c1O`, the cell viability was found to be 1 ± 0.036 in the assay with DLD1 [1], 0.981 ± 0.055 with HCT116 and 1 ± 0.024 in the assay on SW480 [2]. The figures for the “TCF/Wnt firefly luciferase reporter signal” value in the assay on DLD1 [3] and in the assay with SW480 [4] were 0.869 ± 0.15 and 0.943 ± 0.095, respectively.
Consider `Cc1ccccc1OCC(O)CO` (stereo not given), for which the cell viability in the assay on DLD1 [1] is 0.958 ± 0.042; with HCT116, 0.983 ± 0.0099; with SW480 [2], 0.999 ± 0.03. In addition, the “TCF/Wnt firefly luciferase reporter signal” value was 1.02 ± 0.15 in the assay on DLD1 [3] and 1.04 ± 0.014 with SW480 [4].
Turning to `N[C@@H](Cc1cc(I)c(Oc2ccc(O)c(I)c2)c(I)c1)C(=O)O`, the cell viability in the assay with DLD1 [1] was 0.988 ± 0.015; in the assay on HCT116, 0.926 ± 0.012; in the assay on SW480 [2] it was 0.969 ± 0.036. The “TCF/Wnt firefly luciferase reporter signal” value in the assay with DLD1 [3] was 1.01 ± 0.17; in the assay with SW480 [4], 0.978 ± 0.0099.
The matching figures for `O=C1CN2Cc3c(ccc(Cl)c3Cl)N=C2N1`: 1.05 ± 0.081, 1.04, 1 ± 0.011, 1.19 ± 0.092 and 0.98 ± 0.13.
In the case of `CCCc1nn(C)c2c(=O)[nH]c(-c3cc(S(=O)(=O)N4CCN(C)CC4)ccc3OCC)nc12`, the results for the cell viability with DLD1 [1], with HCT116 and in the assay on SW480 [2] were 1 ± 0.067, 0.981 ± 0.21 and 0.978 ± 0.013, respectively. The entries for the “TCF/Wnt firefly luciferase reporter signal” value with DLD1 [3] and in the assay with SW480 [4] were 1.02 ± 0.042 and 1.09 ± 0.028, respectively.
On to `NC(=O)c1cnccn1`, for which the values for the cell viability in the assay on DLD1 [1], in the assay on HCT116 and with SW480 [2] were 0.988 ± 0.045, 0.9595 ± 0.0035 and 1.02 ± 0.05, respectively. The “TCF/Wnt firefly luciferase reporter signal” value with DLD1 [3] is 1.02 ± 0.13; in the assay on SW480 [4] it was 0.942 ± 0.083.
`OC(CCN1CCCCC1)(c1ccccc1)C1CCCCC1` (stereo not given): the cell viability was 0.963 ± 0.03 in the assay on DLD1 [1], 0.932 ± 0.033 with HCT116 and 0.945 ± 0.052 in the assay on SW480 [2]. The “TCF/Wnt firefly luciferase reporter signal” value in the assay with DLD1 [3] came out at 0.855 ± 0.052; in the assay with SW480 [4], 0.917 ± 0.018.
For `CC(C)NCC(O)COc1ccc(COCCOC(C)C)cc1` (stereo not given), in that order: 0.948 ± 0.017, 0.99 ± 0.0057, 0.933 ± 0.0028, 1.03 ± 0.042 and 0.964 ± 0.066.
Consider `NC(N)=Nc1nc(CSCC/C(N)=N/S(N)(=O)=O)cs1`, for which the cell viability worked out at 1 ± 0.083 in the assay with DLD1 [1], 1.01 ± 0.028 in the assay on HCT116 and 0.916 ± 0.054 with SW480 [2]. Besides, the “TCF/Wnt firefly luciferase reporter signal” value in the assay on DLD1 [3] is 1.12 ± 0.092; with SW480 [4], 1.11 ± 0.035.

(Values after the supplement of paper PMC6522484.)
